Results reported in the supplement of paper PMC10849652.
Targets with a hit are over-represented here; the source holds about 7,900 in all. About 0.6% of all pairs of compound and target were hits. A number with no mark means an inactive call.

Legend:
Experiment in all cases: log2 fold change, soluble protein after heating vs DMSO (PISA); higher = thermal stabilisation; K562 cells, 10 uM, 30 min; active = over 0.2 and 3.5 SD of the protein, either way, in both replicates (recomputed)
saracatinib = compound: CN1CCN(CCOc2cc(OC3CCOCC3)c3c(Nc4c(Cl)ccc5c4OCO5)ncnc3c2)CC1 [saracatinib]
Summary of the method: (§1)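 K562 cells (2×10^6 cells/mL) were treated with 10 μM compound for 30 min, and aliquots were heated for 3 min over 48°C-58°C. Pooled aliquots were extracted in PBS with 0.5% NP-40 at 4°C, and the supernatant after 21,000xg for 90 min was measured by TMTpro 16plex LC-MS/MS with channel sums equalised. Reported thermal stability, relative to control samples and from duplicates, is a log2 fold change.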

sotrastaurin = compound: CN1CCN(c2nc(C3=C(c4c[nH]c5ccccc45)C(=O)NC3=O)c3ccccc3n2)CC1 [sotrastaurin]
Summary of the method: as §1

alvocidib = compound: CN1CC[C@H](c2c(O)cc(O)c3c(=O)cc(-c4ccccc4Cl)oc23)[C@H](O)C1 [alvocidib]
Summary of the method: as §1

Tubastatin A = compound: CN1CCc2c(c3ccccc3n2Cc2ccc(C(=O)NO)cc2)C1 [Tubastatin A]
Summary of the method: as §1

[1] = compound: CNC(=O)C1=CC=CC=C1NC2=NC(=NC=C2Cl)NC3=C(C=C(C=C3)N4CCOCC4)OC
Summary of the method: as §1

defactinib = compound: CNC(=O)c1ccc(Nc2ncc(C(F)(F)F)c(NCc3nccnc3N(C)S(C)(=O)=O)n2)cc1 [defactinib]
Summary of the method: as §1

rucaparib = compound: CNCc1ccc(-c2[nH]c3cc(F)cc4c3c2CCNC4=O)cc1 [rucaparib]
Summary of the method: as §1

[2] = compound: CNc1nc(-c2ccc3c(N)n[nH]c3c2)cc(N2C[C@@H](C(=O)NC3CCCCC3)CC[C@H]2C)n1
Summary of the method: as §1

encorafenib = compound: COC(=O)N[C@@H](C)CNc1nccc(-c2cn(C(C)C)nc2-c2cc(Cl)cc(NS(C)(=O)=O)c2F)n1 [encorafenib]
Summary of the method: as §1

[3] = compound: COC(=O)[C@H](CCSC)NC(=O)C1=C(C=C(C=C1)NC[C@H](CS)N)C2=CC=CC=C2
Summary of the method: as §1

Chain of UniProt Q8N3D4 (Q8N3D4 whole entry, looked up): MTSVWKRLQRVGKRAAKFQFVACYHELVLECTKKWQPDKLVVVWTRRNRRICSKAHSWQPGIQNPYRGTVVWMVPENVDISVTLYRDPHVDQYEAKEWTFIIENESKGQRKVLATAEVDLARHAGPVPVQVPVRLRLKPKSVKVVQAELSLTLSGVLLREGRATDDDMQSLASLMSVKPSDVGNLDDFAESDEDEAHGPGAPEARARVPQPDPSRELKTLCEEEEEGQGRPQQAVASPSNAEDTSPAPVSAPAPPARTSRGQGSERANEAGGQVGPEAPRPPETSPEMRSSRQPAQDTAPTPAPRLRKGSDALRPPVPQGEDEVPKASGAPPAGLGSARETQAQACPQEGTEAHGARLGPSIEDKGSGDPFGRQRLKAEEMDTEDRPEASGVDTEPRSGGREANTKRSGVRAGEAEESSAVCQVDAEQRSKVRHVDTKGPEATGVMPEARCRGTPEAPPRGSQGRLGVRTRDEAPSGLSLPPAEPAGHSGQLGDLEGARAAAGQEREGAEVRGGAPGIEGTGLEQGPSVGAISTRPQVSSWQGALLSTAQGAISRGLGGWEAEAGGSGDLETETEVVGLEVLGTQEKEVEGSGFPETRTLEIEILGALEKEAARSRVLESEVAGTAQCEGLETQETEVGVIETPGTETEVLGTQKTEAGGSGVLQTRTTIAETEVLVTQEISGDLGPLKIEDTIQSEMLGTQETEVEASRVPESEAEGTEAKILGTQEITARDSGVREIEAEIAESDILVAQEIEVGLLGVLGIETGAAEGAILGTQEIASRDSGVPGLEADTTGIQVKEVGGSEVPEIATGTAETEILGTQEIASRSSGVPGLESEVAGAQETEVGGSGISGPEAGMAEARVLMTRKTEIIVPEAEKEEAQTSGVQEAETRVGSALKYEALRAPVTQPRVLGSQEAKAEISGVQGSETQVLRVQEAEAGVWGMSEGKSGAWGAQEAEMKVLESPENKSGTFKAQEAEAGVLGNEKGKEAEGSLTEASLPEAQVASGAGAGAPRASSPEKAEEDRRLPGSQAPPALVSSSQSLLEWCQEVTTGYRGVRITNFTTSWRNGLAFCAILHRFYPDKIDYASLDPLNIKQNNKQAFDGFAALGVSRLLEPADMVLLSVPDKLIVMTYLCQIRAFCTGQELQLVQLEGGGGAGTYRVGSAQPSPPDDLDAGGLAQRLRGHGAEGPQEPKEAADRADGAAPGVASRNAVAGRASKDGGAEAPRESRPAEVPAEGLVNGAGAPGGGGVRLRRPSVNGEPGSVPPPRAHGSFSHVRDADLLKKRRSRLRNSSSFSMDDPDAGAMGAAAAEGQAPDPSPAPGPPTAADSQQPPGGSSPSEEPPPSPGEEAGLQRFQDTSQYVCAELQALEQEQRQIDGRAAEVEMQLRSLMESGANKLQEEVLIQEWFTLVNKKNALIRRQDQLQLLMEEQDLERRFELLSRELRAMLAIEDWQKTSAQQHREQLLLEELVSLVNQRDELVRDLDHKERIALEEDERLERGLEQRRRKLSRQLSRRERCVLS
Chain of UniProt Q15369 (Q15369 whole entry, looked up): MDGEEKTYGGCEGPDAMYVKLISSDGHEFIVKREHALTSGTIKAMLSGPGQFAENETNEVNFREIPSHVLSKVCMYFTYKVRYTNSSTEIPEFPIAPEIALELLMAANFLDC
Chain of UniProt P11182 (P11182 whole entry, looked up): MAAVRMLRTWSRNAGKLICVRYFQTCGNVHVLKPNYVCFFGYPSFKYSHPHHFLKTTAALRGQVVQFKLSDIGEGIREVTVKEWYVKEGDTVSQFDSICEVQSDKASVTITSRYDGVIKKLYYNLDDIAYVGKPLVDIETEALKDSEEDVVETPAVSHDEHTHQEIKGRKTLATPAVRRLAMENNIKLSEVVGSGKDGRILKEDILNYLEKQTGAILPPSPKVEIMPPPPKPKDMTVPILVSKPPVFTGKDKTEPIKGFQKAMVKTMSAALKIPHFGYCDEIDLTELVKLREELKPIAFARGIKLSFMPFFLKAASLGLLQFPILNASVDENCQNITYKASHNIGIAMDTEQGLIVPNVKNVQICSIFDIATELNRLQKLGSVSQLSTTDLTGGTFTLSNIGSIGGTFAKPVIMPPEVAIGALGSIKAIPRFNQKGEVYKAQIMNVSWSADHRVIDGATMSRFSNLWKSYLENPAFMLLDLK
Chain of UniProt Q7Z2Z2 (Q7Z2Z2 whole entry, looked up): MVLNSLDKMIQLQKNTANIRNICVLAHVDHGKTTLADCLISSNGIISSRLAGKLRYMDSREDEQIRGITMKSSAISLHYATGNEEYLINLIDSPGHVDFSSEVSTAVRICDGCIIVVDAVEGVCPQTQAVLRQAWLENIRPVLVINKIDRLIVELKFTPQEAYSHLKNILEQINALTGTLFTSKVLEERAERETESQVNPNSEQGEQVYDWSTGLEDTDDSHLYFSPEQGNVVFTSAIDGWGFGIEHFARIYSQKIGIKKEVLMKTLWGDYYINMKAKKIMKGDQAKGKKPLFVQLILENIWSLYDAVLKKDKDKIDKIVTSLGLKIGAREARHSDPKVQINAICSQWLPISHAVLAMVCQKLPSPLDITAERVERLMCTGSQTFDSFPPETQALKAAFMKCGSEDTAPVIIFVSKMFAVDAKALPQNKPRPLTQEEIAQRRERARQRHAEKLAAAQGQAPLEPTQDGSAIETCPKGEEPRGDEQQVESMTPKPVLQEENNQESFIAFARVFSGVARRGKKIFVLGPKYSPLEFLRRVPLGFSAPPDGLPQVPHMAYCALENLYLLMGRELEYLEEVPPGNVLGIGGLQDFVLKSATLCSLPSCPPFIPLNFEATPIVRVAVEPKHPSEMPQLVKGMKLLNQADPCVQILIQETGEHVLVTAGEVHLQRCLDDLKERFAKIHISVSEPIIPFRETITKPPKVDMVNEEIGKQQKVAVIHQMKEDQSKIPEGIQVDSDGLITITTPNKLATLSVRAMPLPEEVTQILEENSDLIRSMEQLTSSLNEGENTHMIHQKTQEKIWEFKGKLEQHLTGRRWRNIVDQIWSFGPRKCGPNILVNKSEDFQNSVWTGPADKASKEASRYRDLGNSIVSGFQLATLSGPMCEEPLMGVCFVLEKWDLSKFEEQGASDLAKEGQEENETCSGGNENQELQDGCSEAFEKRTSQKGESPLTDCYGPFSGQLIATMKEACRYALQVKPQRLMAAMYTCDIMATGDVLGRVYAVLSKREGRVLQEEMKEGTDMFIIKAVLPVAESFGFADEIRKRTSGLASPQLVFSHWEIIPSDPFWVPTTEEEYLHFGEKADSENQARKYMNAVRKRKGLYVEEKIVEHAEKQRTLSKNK
Chain of UniProt P39880 (P39880 whole entry, looked up): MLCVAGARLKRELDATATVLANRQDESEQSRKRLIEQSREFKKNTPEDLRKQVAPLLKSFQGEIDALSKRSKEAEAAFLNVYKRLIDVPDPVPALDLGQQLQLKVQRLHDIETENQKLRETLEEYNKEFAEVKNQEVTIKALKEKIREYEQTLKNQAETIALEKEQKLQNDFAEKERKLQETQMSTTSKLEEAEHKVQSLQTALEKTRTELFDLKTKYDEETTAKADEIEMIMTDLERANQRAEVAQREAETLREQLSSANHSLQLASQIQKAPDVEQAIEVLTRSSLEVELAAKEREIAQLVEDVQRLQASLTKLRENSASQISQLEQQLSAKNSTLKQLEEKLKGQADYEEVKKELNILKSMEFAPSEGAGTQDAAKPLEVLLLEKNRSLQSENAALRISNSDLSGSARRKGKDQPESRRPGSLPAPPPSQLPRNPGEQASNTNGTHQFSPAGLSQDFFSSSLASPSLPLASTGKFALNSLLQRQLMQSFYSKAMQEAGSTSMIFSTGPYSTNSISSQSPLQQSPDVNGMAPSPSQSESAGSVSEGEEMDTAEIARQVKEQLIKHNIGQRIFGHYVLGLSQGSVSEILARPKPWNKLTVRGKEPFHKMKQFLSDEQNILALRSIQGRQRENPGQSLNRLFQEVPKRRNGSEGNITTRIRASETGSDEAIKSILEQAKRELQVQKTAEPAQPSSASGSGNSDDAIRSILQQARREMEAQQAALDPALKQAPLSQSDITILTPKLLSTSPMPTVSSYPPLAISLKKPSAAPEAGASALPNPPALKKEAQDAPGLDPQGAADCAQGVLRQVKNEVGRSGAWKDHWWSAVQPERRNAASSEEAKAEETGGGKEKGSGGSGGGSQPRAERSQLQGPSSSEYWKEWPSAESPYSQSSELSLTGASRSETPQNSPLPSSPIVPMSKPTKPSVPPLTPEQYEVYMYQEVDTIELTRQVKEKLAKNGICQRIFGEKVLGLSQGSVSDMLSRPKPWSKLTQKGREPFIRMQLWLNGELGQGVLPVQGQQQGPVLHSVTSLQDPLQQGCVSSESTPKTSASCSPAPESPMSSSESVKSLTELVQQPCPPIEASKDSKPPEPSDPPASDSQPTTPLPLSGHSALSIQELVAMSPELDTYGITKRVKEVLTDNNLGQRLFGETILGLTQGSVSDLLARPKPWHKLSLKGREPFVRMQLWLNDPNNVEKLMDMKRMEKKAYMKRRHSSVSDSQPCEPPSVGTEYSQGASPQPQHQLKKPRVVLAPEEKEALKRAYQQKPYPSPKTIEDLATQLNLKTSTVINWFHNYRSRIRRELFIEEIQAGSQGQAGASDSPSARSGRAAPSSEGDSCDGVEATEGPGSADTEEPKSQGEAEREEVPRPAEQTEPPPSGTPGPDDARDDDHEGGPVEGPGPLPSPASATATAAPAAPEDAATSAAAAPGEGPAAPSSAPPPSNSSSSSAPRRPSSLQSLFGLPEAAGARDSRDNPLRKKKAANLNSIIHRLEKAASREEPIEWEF
Chain of UniProt Q99848 (Q99848 whole entry, looked up): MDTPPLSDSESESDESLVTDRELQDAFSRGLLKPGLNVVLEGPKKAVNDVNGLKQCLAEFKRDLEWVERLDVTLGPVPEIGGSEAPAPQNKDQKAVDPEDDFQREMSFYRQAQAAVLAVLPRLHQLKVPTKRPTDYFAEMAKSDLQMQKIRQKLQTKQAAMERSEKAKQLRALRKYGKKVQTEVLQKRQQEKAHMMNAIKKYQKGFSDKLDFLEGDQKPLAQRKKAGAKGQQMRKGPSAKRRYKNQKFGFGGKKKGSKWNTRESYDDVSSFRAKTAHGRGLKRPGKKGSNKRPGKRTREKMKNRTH

| Target | log2 fold change (saracatinib) | log2 fold change (sotrastaurin) | log2 fold change (alvocidib) | log2 fold change (Tubastatin A) | log2 fold change [1] | log2 fold change (defactinib) | log2 fold change (rucaparib) | log2 fold change [2] | log2 fold change (encorafenib) | log2 fold change [3] |
| --- | --- | --- | --- | --- | --- | --- | --- | --- | --- | --- |
| ELOVL5 isoform 2 (UniProt Q9NYP7) | -0.037 | -0.084 | -0.021 | -0.085 | -0.032 | -0.016 | -0.026 | -0.135 | 0.132 | -0.048 |
| DFFB (UniProt O76075) | 0.017 | 0.052 | -0.038 | 0.07 | 0.009 | 0.024 | 0.049 | -0.016 | -0.019 | 0.033 |
| EXOC8 (UniProt Q8IYI6) | -0.015 | -0.196 | -0.031 | -0.012 | 0.056 | -0.069 | 0.016 | 0.112 | 0.094 | -0.047 |
| ERCC2 (UniProt P18074) | -0.016 | -0.035 | -0.062 | 0.051 | -0.01 | -0.094 | -0.013 | -0.027 | 0.177 | -0.005 |
| EHBP1L1 (UniProt Q8N3D4) | -0.065 | -0.082 | -0.049 | 0.098 | -0.002 | -0.089 | 0.1 | -0.008 | 0.127 | -0.017 |
| DAG1 (UniProt Q14118) | -0.033 | 0.1 | -0.026 | -0.021 | -0.093 | -0.032 | -0.014 | 0.052 | 0.002 | 0.007 |
| ELOC (UniProt Q15369) | 0.008 | 0.01 | -0.074 | 0.035 | 0.025 | -0.033 | -0.021 | 0 | -0.021 | -0.014 |
| DPYSL2 (UniProt Q16555) | 0.127 | 0.062 | -0.089 | -0.003 | -0.066 | 0.02 | 0.015 | -0.032 | -0.054 | -0.009 |
| CUX1 isoform 3 (UniProt P39880) | 0.002 | -0.003 | -0.02 | 0.021 | 0.012 | -0.065 | 0.037 | -0.062 | -0.018 | 0.01 |
| EXOC1 (UniProt Q9NV70) | 0.013 | -0.249 | -0.04 | 0.038 | -0.002 | -0.074 | 0.172 | 0.066 | 0.06 | -0.081 |
| DEGS1 (UniProt O15121) | 0.088 | -0.022 | 0.036 | -0.521 (active) | 0.046 | -0.18 | 0.002 | 0.029 | 0.002 | 0.106 |
| EHD2 (UniProt Q9NZN4) | 0.016 | 0.017 | -0.017 | 0.048 | -0.031 | -0.12 | -0.019 | -0.053 | 0.046 | -0.061 |
| EED, A0A5F9ZI63 | 0.008 | -0.065 | 0.037 | -0.041 | -0.057 | -0.04 | 0.125 | -0.052 | 0.025 | -0.05 |
| ECH1 (UniProt Q13011) | -0.037 | 0.727 (active) | 0.053 | 0.519 (active) | 0.122 | -0.023 | -0.012 | -0.031 | -0.035 | -0.024 |
| EBNA1BP2 (UniProt Q99848) | -0.081 | -0.138 | 0.165 | 0.34 | -0.047 | 0.512 | 0.23 | 0.142 | 0.13 | 0.086 |
| EXTL2 (UniProt Q9UBQ6) | 0.157 | 0.036 | -0.122 | -0.136 | -0.072 | -0.145 | 0.001 | 0.052 | -0.08 | 0.13 |
| EFL1 (UniProt Q7Z2Z2) | -0.036 | -0.004 | -0.038 | -0.007 | -0.014 | -0.022 | 0.015 | 0.019 | 0.033 | -0.014 |
| DBN1 isoform 3 (UniProt Q16643) | 0.121 | 0.001 | -0.044 | -0.094 | -0.042 | -0.06 | 0.041 | -0.011 | 0.097 | -0.033 |
| F5 (UniProt P12259) | -0.003 | 0.139 | 0.134 | -0.076 | 0.133 | 0.081 | -0.079 | -0.068 | 0.037 | 0.039 |
| EIF4E isoform 2 (UniProt P06730) | 0.04 | 0.189 | -0.027 | -0.085 | 0 | -0.012 | 0.008 | 0.133 | -0.023 | -0.072 |
| DNAJC1 (UniProt Q96KC8) | -0.02 | -0.028 | -0.012 | 0.018 | 0.046 | 0.004 | 0.03 | -0.011 | 0.003 | 0.005 |
| DBT (UniProt P11182) | -0.012 | 0.025 | 0.009 | -0.072 | 0.048 | 0.071 | 0.089 | -0.03 | 0.046 | -0.013 |
| DNAJC19 (UniProt Q96DA6) | 0.025 | -0.029 | -0.021 | -0.038 | 0.003 | -0.027 | 0.01 | -0.028 | -0.044 | -0.012 |
| FAM117A (UniProt Q9C073) | -0.019 | 0.009 | -0.077 | 0.058 | -0.268 (active) | -0.141 | -0.079 | 0.083 | -0.023 | 0.009 |
| FAAP100 (UniProt Q0VG06) | 0.044 | -0.014 | -0.035 | 0.028 | -0.178 | -0.044 | 0.009 | -0.067 | -0.04 | -0.097 |
| FAF2 (UniProt Q96CS3) | -0.084 | -0.048 | -0.053 | -0.008 | 0.021 | -0.011 | 0.015 | 0.021 | 0.036 | 0 |
| FAM114A2 (UniProt Q9NRY5) | 0.005 | -0.048 | -0.078 | -0.019 | -0.001 | -0.04 | -0.022 | -0.054 | 0.008 | 0.025 |
| EFCAB14 (UniProt O75071) | -0.164 | 0.083 | 0.016 | -0.029 | -0.03 | 0.093 | -0.059 | 0.031 | 0.044 | -0.086 |
| DHX16 (UniProt O60231) | 0.024 | -0.037 | -0.045 | -0.001 | -0.042 | -0.035 | -0.027 | 0.028 | 0.019 | -0.013 |
| DIP2A (UniProt Q14689) | 0.082 | 0.054 | -0.095 | -0.094 | 0.034 | -0.059 | 0.1 | -0.009 | 0 | 0.077 |
